Measured values: the supplement of paper PMC13380429
Where a name gives a salt, the structure may show the parent alone.

Tested on: Vero E6 infected with SARS-CoV-2
Test: inhibition of SARS-CoV-2 cytopathic effect; higher = more antiviral protection, active = above 15
Settings: 48 h

Measured: inhibition of SARS-CoV-2 cytopathic effect

CCN(CC)CCN(Cc1ccc(-c2ccc(C(F)(F)F)cc2)cc1)C(=O)Cn1c(SCc2ccc(F)cc2)nc(=O)c2c1CCC2 [darapladib]
inactive: 1 nM 1.47% | 8.33 nM 1.73% | 100 nM -1.85% | 833.33 nM -2.02% | 10000 nM -25.3%

CCn1nc(C2CCN(C(=O)CCO)CC2)nc1-c1cnc(N)c(-c2nnc(C(C)(C)C)o2)n1
inactive: 1 nM -2.84% | 8.33 nM 1.6% | 100 nM 1.87% | 833.33 nM -2.41% | 10000 nM -1.94%

CCCN1CCO[C@@H]2c3cc(O)ccc3OC[C@H]21
inactive: 1 nM -1.91% | 8.33 nM -3.42% | 100 nM 2.39% | 833.33 nM -0.35% | 10000 nM -2.98%

Cc1c(Cn2c(C)nc3c(C(=O)O)cc(N4CCOCC4)cc32)cccc1C(F)(F)F
inactive: 1 nM 1.56% | 8.33 nM 4.39% | 100 nM 3.91% | 833.33 nM -2.09% | 10000 nM -2.66%

NS(=O)(=O)c1ccc(-n2nc(C(F)(F)F)cc2-c2ccc(Cl)cc2)cc1
inactive: 1 nM 1.27% | 8.33 nM 3.82% | 100 nM -2.22% | 833.33 nM -0.43% | 10000 nM -0.38%

CC[N+](C)(CC)CCC[n+]1c(-c2ccccc2)c2cc(N)ccc2c2ccc(N)cc21 [propidium-iodide]
inactive: 1 nM -1.36% | 8.33 nM -0.29% | 100 nM 3.2% | 833.33 nM 2.34% | 10000 nM 2.62%

CN(C)CCOc1ccc(/C(=C(/CCCl)c2ccccc2)c2ccccc2)cc1 [Toremifene citrate]
inactive: 1 nM 0.8% | 8.33 nM 0.55% | 100 nM -0.55% | 833.33 nM 0.65% | 10000 nM 3.86%

CCCN(CCC)C(=O)C(CCC(=O)O)NC(=O)c1ccccc1 (stereo not given) [proglumide]
inactive: 1 nM 2.27% | 8.33 nM -2.46% | 100 nM -0.81% | 833.33 nM 2.34% | 10000 nM -1.09%

Cc1ccc(CNc2ncnc3ccc(-c4ccc(CO)o4)cc23)o1
inactive: 1 nM -1.31% | 8.33 nM 0.26% | 100 nM 0.15% | 833.33 nM -0.45% | 10000 nM 1.88%

O=C(O)c1ccc(-n2nc(-c3ccccc3O)nc2-c2ccccc2O)cc1 [deferasirox]
inactive: 1 nM -0.67% | 8.33 nM -4.22% | 100 nM -1.32% | 833.33 nM -1.58% | 10000 nM 0.43%

COc1cc2c(=O)c(-c3ccc(O)cc3)coc2cc1O [glycitein]
inactive: 1 nM 1.2% | 8.33 nM -0.34% | 100 nM -0.96% | 833.33 nM -2.13% | 10000 nM -1.58%

COC(=O)CC[C@@H]1N=C(c2ccccn2)c2cc(Br)ccc2-n2c(C)cnc21 [remimazolam]
inactive: 1 nM 0.83% | 8.33 nM 1.12% | 100 nM 2.32% | 833.33 nM 0.51% | 10000 nM -1.57%

Cc1cccc(C)c1NC1=NCCCS1 [xylazine]
inactive: 1 nM 1.43% | 8.33 nM 1.2% | 100 nM 1.06% | 833.33 nM -1.24% | 10000 nM -0.19%

CCOC(=O)CSCCC1NC(C(=O)O)CS1 (stereo not given) [letosteine]
inactive: 1 nM -0.45% | 8.33 nM -0.54% | 100 nM 3.16% | 833.33 nM 2.53% | 10000 nM 5.67%

O=C(O)[C@H](Cc1ccccc1)NCc1ccc(Cl)cc1
inactive: 1 nM 0.28% | 8.33 nM -1.27% | 100 nM -0.99% | 833.33 nM 1.08% | 10000 nM 0.65%

C[N+](C)(C)CC[N+]1(C)Cc2c(Cl)c(Cl)c(Cl)c(Cl)c2C1 [chlorisondamine-diiodide]
inactive: 1 nM 0.2% | 8.33 nM -3.86% | 100 nM -0.88% | 833.33 nM 1.41% | 10000 nM -1.63%

COc1ccccc1Oc1c(NS(=O)(=O)c2ccc(C(C)(C)C)cc2)nc(-c2ncccn2)nc1OCCO [bosentan]
inactive: 1 nM -0.62% | 8.33 nM 1.39% | 100 nM 1.79% | 833.33 nM -3.3% | 10000 nM -1.84%

C[C@@H]1CCCN1CCc1cc2cc(-c3ccc(C#N)cc3)ccc2o1
inactive: 1 nM -2.35% | 8.33 nM -2.18% | 100 nM 1.55% | 833.33 nM -0.35% | 10000 nM 4.34%

O=C(N[C@H](CO)[C@H](O)c1ccc([N+](=O)[O-])cc1)C(Cl)Cl [chloramphenicol]
inactive: 1 nM 0.28% | 8.33 nM -0.6% | 100 nM -1.23% | 833.33 nM 0.21% | 10000 nM -3.04%
